Where a name gives a salt, the structure may show the parent alone.
Tests used:
Test in all cases: Euclidean distance of Cell Painting phenotypic profile (signed KS, 77 features) to DMSO centroid (dimensionless distance); 5 or 10 uM (library dependent); higher = stronger phenotypic change vs DMSO (phenoactivity)
Details in all cases: 48 h
786-O = test system: 786-O
In short: (§1)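 Stained cells were imaged confocally at 20X with 9 fields per well, after 48 h of exposure to library compounds at 10 or 5 uM (set by library; 0.1% DMSO final). The cells were five cancer lines and a healthy fibroblast line. From the images, Harmony extracted 77 features, each expressed as a signed Kolmogorov-Smirnov statistic relative to same-plate vehicle wells. Phenoactivity is measured as Euclidean distance to the median vehicle profile, using plate-position-corrected, correlation-weighted profiles averaged across replicates at the top dose.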

A549 = test system: A549
In short: as §1

DU145 = test system: DU145
In short: as §1

FB = test system: FB
In short: as §1

HEPG2 = test system: HEPG2
In short: as §1

OVCAR4 = test system: OVCAR4
In short: as §1

SMILES	Euclidean distance (786-O)	Euclidean distance (A549)	Euclidean distance (DU145)	Euclidean distance (FB)	Euclidean distance (HEPG2)	Euclidean distance (OVCAR4)
CCN(CCO)CCCC(C)Nc1ccnc2cc(Cl)ccc12 (stereo unspecified) [Hydroxychloroquine Sulfate]	3.48	3.08	2.6	5.29	2.92	3.58
CC(COc1ccccc1)N(CCCl)Cc1ccccc1 (stereo unspecified) [Phenoxybenzamine HCl]	1.48	0.892	1.06	0.978	0.778	1.55
CNC(=O)[C@@H](NC(=O)[C@H](CC(C)C)[C@H](O)C(=O)NO)C(C)(C)C [Marimastat (BB-2516)]	1.09	2.02	1.14	1.06	0.866	1.4
CCOC(=O)c1ccc(OC(=O)CCCCCNC(=N)N)cc1 [Gabexate Mesylate]	1.36	0.886	1.01	0.822	1.58	1.68
CCn1cc(C(=O)O)c(=O)c2cc(F)c(N3CCN(C)CC3)cc21 [Pefloxacin Mesylate Dihydrate]	1.52	1.04	0.855	0.707	0.635	1.07
O=C(NCCN1CCOCC1)Nc1nc2ccc(Sc3nnc4ccc(-c5ccc(F)cc5)nn34)cc2s1	1.21	1.01	1.2	1.23	0.646	1.15
C[C@H]1CO[C@@H]2Cn3cc(C(=O)NCc4ccc(F)cc4F)c(=O)c(O)c3C(=O)N12	1.14	1.26	0.669	0.944	0.626	0.809
O=C(Nc1cccc(C2=NCCN2)c1)Nc1cccc(C2=NCCN2)c1 [Imidocarb dipropionate]	1.26	1.66	1.76	1.4	1.23	1.75
C=CC1=C(C(=O)O)N2C(=O)[C@@H](NC(=O)/C(=N\O)c3csc(N)n3)[C@H]2SC1 [Cefdinir]	0.892	0.765	2.48	1.4	1.17	0.686
COc1cc(C2Oc3cc([C@H]4Oc5cc(O)cc(O)c5C(=O)[C@@H]4O)ccc3OC2CO)ccc1O (stereo partly specified) [Silibinin]	0.696	1.28	0.646	0.713	0.547	0.847
N=C(N)NCCN1CCCCCCC1 [Guanethidine Monosulfate]	1.05	1.78	0.775	1.38	0.975	1.68
CN(Cc1ccc(C(C)(C)C)cc1)Cc1cccc2ccccc12 [Butenafine HCl]	0.641	0.57	0.938	0.74	0.375	1.15
C[C@H](Cc1cc2c(c(C(N)=O)c1)N(CCCO)CC2)NCCOc1ccccc1OCC(F)(F)F [Silodosin]	2.28	1.27	1.57	2.6	2.41	1.57
CS(=O)(=O)CCC#N [Dapansutrile (OLT1177)]	0.937	0.857	2.91	0.633	0.92	1.45
O=C(O)C1(c2ccc(-c3ccc(Cl)c(Cl)c3)c(F)c2)CC1	0.785	1.02	1.42	1.35	1.17	1.72
O=C1c2c(O)ccc(O)c2C(=O)c2c(NCCNCCO)ccc(NCCNCCO)c21 [Mitoxantrone 2HCl]	5.6	5.26	4.77	7.28	5.09	5.15
Cc1ccc(C(=O)N(CCCN)[C@@H](c2oc3cc(Cl)ccc3c(=O)c2Cc2ccccc2)C(C)C)cc1	3.9	3.16	3.86	2.4	2.19	3.2
Nc1ccc(C(=O)Nc2cccc(-c3nc(N4CCOCC4)c4oc5ncccc5c4n3)c2)cn1	4.09	5.02	4.16	1.63	3.45	2.25

SMILES	Euclidean distance (786-O)	Euclidean distance (A549)	Euclidean distance (DU145)	Euclidean distance (FB)	Euclidean distance (HEPG2)	Euclidean distance (OVCAR4)
CC(C)OC(=O)CCC/C=C\C[C@@H]1[C@@H](/C=C/[C@@H](O)COc2cccc(C(F)(F)F)c2)[C@H](O)C[C@@H]1O [Travoprost]	0.945	0.886	0.732	1.11	1.07	1.25
CCN(c1cc(-c2ccc(CN3CCOCC3)cc2)cc(C(=O)NCc2c(C)cc(C)[nH]c2=O)c1C)C1CCOCC1 [Tazemetostat (EPZ-6438)]	0.99	1.2	0.651	0.92	0.489	1.16
O=S(=O)(O)CCCCOC[C@H]1O[C@@H]2O[C@H]3[C@H](O)[C@@H](O)[C@@H](O[C@H]4[C@H](O)[C@@H](O)[C@@H](O[C@H]5[C@H](O)[C@@H](O)[C@@H](O[C@H]6[C@H](O)[C@@H](O)[C@@H](O[C@H]7[C@H](O)[C@@H](O)[C@@H](O[C@H]8[C@H](O)[C@@H](O)[C@@H](O[C@H]1[C@H](O)[C@H]2O)O[C@@H]8CO)O[C@@H]7COCCCCS(=O)(=O)O)O[C@@H]6COCCCCS(=O)(=O)O)O[C@@H]5COCCCCS(=O)(=O)O)O[C@@H]4COCCCCS(=O)(=O)O)O[C@@H]3COCCCCS(=O)(=O)O [Captisol (SBE-Œ≤-CD)]	1.09	0.893	0.704	1.13	1.38	1.1
OC(Cn1cncn1)(Cn1cncn1)c1ccc(F)cc1F [Fluconazole]	1.5	1.3	1.41	1.35	0.443	1.44
Cc1cccc(N(C)C(=S)Oc2ccc3ccccc3c2)c1 [Tolnaftate]	1.29	0.815	1.01	0.908	1.96	1.36
C[C@H]1COC2=C1C(=O)C(=O)c1c2ccc2c1CCCC2(C)C [Cryptotanshinone]	1.53	2.51	1.48	1.17	1.25	1.31
Cc1cn([C@@H]2C[C@@H](O)[C@H](CO)O2)c(=O)[nH]c1=O [Telbivudine]	1.15	0.884	0.651	1.53	0.469	1.12
CO[C@@]1(NC(=O)Cc2cccs2)C(=O)N2C(C(=O)O)=C(COC(N)=O)CS[C@@H]21 [Cefoxitin sodium]	1.26	0.874	1.51	1.02	0.857	0.983
CN(C(=O)c1c(O)c2ccccc2n(C)c1=O)c1ccccc1 [Roquinimex]	0.929	0.796	1.13	1.32	0.76	0.974
CC(C)N(CCCNC(=O)Nc1ccc(C(C)(C)C)cc1)C[C@H]1O[C@@H](n2cc(Br)c3c(N)ncnc32)[C@H](O)[C@@H]1O	0.633	1.32	1.19	1.58	1.15	0.804
COc1ccccc1N1CCN(CC(O)COc2cccc3ccccc23)CC1 (stereo unspecified) [Naftopidil]	1.4	1.01	0.795	1.01	0.934	0.99
O=c1ccc2ccc(OCCCCN3CCN(c4cccc5sccc45)CC3)cc2[nH]1 [Brexpiprazole]	1.47	1.82	2.84	1.52	2.28	1.15
CO[C@@H]1[C@@H](OC(N)=O)[C@@H](O)[C@H](Oc2ccc3c(O)c(NC(=O)c4ccc(O)c(CC=C(C)C)c4)c(=O)oc3c2C)OC1(C)C [Novobiocin Sodium]	0.865	0.868	0.814	1.04	0.385	1.19
COC(=O)N/N=C/c1c[n+]([O-])c2ccccc2[n+]1[O-] [Carbadox]	0.912	0.99	0.837	1.23	1.04	1.46
N#Cc1ccnc(N2C(=O)CC[C@H]2C(=O)N(c2cncc(F)c2)[C@H](C(=O)NC2CC(F)(F)C2)c2ccccc2Cl)c1 [Ivosidenib (AG-120)]	0.973	0.609	1.95	1.1	0.986	1.55
Cc1ncc([N+](=O)[O-])n1CC(O)CCl (stereo unspecified) [Ornidazole]	1.17	0.686	0.775	1.03	0.557	0.676
COc1ccc(Cl)cc1C(=O)NCCc1ccc(S(=O)(=O)NC(=O)NC2CCCCC2)cc1 [Glyburide]	1.1	0.731	1.49	1.27	2.08	1.32
N[C@@H]1CCCCN(c2c(F)cc3c(=O)c(C(=O)O)cn(C4CC4)c3c2Cl)C1 [Besifloxacin HCl]	0.849	1.19	0.808	0.781	0.864	0.585

Reference: the supplement of paper PMC10127200
